# Hit rate of the full screen: of about 48,000 compounds, about 13,000 (27%) showed an effect of 50% or more. The list shows a part of the results.
# System: Wolbachia pipientis
# Experiment: Anti-Wolbachia Cell-Based Screen
# Format: functional
# Parameters: scale not given: in the data most compounds retested in dose-response had high values
# Details: 5 µM
row,SMILES,Percent Effect [%]
1,COc1cccc(CNC2CCc3ccc(C)cc32)n1 (stereo not drawn),12.65
2,CCc1nnsc1C(=O)NCCC1CCCN(C(C)C)C1 (stereo not drawn),8.592
3,Cc1ccsc1C(=O)N1Cc2ccccc2C2(CCN(C)CC2)C1,0.4591
4,CC(C)c1noc(C(C)N2CCN(CCO)CC2)n1 (stereo not drawn),-1.52
5,Cc1sc(NC(=O)CN2CCCC(c3ncc[nH]3)C2)c(C)c1C (stereo not drawn),13.59
6,CNC(=O)[C@@]12CCC3(CCN(C(C)=O)CC3)[C@@H]1CN(S(C)(=O)=O)C2,-0.1611
7,Cc1n[nH]c(C)c1Sc1ccccc1NC(=O)N1CCCC(C(N)=O)C1 (stereo not drawn),-0.33
8,Cc1ccc(-c2nc(C(=O)N3CCCCC3CNS(C)(=O)=O)cs2)cc1 (stereo not drawn),5.411
9,Cn1nc(Cn2cccn2)c2c1CN(Cc1ccsc1)C2.O=C(O)C(F)(F)F,-9.596
10,CC1(C(=O)NCCCOc2ccccc2F)CC(=O)N2C=CC=CC2=N1 (stereo not drawn),94.6
11,Cc1c(-c2cnn(C)c2)nc(N)c(C#N)c1-c1ccc(CO)o1,0.3251
12,CC(=O)N1CCC(c2nccnc2-c2ccc(C(=O)O)cc2)CC1,96
13,Clc1ccc(-n2cc(CNC3CCc4ncnn4C3)cn2)cc1 (stereo not drawn),-12.36
14,CCN(Cc1cnn(CC)c1)C(=O)Cn1c(=O)ccc2ccccc21,8.668
15,CCc1nccn1C1CCCN(C(=O)c2cnn3ccc(C)nc23)C1 (stereo not drawn),-1.055
16,CCc1ccc(OCC(O)CN2CCN(CCO)CC2)cc1.Cl.Cl (stereo not drawn),85.64
17,O=C(c1ccnnc1)N1C[C@@H](OCc2cccnc2)[C@H]2OCCC[C@H]21,85.61
18,CCC1CCCCN1C(=O)CCn1cnc2sccc2c1=O (stereo not drawn),3.224
19,Cn1ccc(C(=O)N2CCCN(CCCc3ccccc3)CC2)cc1=O,5.22
20,Cc1nc2ccccc2nc1CN1CCn2nc(CCC(=O)O)cc2C1,11.39
21,c1ccc(-c2nnc(CNCCn3cccn3)o2)cc1,-4.985
22,Cc1nnc(-c2cccc(C#N)c2)n1C1CCN(C(C)C)C1=O (stereo not drawn),107.2
23,CC(=O)Nc1ncc(S(=O)(=O)Nc2ccc(F)cc2F)s1,11.75
24,O=C1NCCCc2[nH]c(Cc3ccc(F)cc3)nc21,-3.55
25,Cn1cc(C(=O)CC2CCCN2C(=O)c2coc3ccccc23)cn1 (stereo not drawn),99.8

row,SMILES,Percent Effect [%]
1,COc1cccc(C(=O)N2CCC3(CCC(=O)N(C(C)C)C3)CC2)c1C,-8.72
2,CCN(CC)c1ccc(CNC(=O)c2cnc(C)cn2)cn1,0.4576
3,COCC1CN(C(=O)CS(C)(=O)=O)Cc2ncn(CC3CC3)c21 (stereo not drawn),98.19
4,CC1=C(CCN2C[C@H](O)[C@@H](N3CCOCC3)C2)C(C)(C)CCC1,0.7691
5,CCN(Cc1ccoc1)Cc1nc(COC)no1,-32.73
6,COc1ccc(Cl)cc1CNC(=O)CN1CCC2(CCOC2)C1 (stereo not drawn),5.478
7,O=C1N[C@@H]2CCN(C(=O)C3CCCC3)[C@@H]2C(=O)N1c1ccc(F)cc1,-1.999
8,CN(CC1(CO)CCCC1)C(=O)c1cc(COc2ccccc2F)[nH]n1,101.7
9,COCCO[C@H]1CCN(C(=O)c2ccno2)[C@H]1Cc1cnn(C)c1,-8.767
10,Cc1ccc(CN2C[C@@H]3CCCO[C@@H]3[C@H](NC(=O)CC3CC3)C2)s1.O=C(O)C(F)(F)F,2.329
11,COc1ccc(Br)cc1CCC(=O)N1CCSCC1,-8.265
12,Cc1cc(N(C)C)nc(C2COCCN2Cc2cc(C)on2)n1 (stereo not drawn),106.1
13,Cc1cnc(N2CCC3(CCN(CC4CCCC4)C3=O)CC2)nc1.O=C(O)C(F)(F)F,94.42
14,CN(C)S(=O)(=O)c1csc(C(=O)N2CCC(C(N)=O)CC2)c1,3.976
15,Cc1ccc(Oc2nccnc2C2CCN(C(=O)C(C)(C)N)CC2)cc1,108.2
16,O=C(CSC1CCc2ccccc2NC1=O)NCCc1ccco1 (stereo not drawn),9.555
17,CSc1ccccc1CN1CCCn2nc(CNC(=O)N(C)C)cc2C1,2.043
18,CCc1ccccc1NC(=O)C1CN(C(C)=O)C1,6.296
19,COCCCNC(=O)CN1CCCC1c1c(C)nn(C)c1Cl (stereo not drawn),-2.309
20,Cc1cc(C)n(CC(C)NC(=O)c2cc(C(C)C)on2)n1 (stereo not drawn),-21.21
21,CC(CNCC1(S(C)(=O)=O)CCOCC1)c1ccc(F)cc1 (stereo not drawn),6.37
22,COc1cccc(-c2n[nH]c3c2CN(C(=O)C2=C(C)OCCO2)CC3)c1,9.828
23,CS(=O)(=O)N1CCOC(CNC(=O)c2cccc(C#N)c2)C1 (stereo not drawn),-22.73
24,O=C(c1ccn(-c2ccccc2Cl)n1)N1CCSCC1,-7.672
25,CCOCC1CN(C(=O)c2ccnnc2)Cc2cnn(C)c21 (stereo not drawn),100.5

row,SMILES,Percent Effect [%]
1,CNC(=O)CN1CCOC(c2ccccc2C(F)(F)F)C1 (stereo not drawn),-19.7
2,Cc1cccc(N2CCOCC3(C2)CN(c2cccnc2)C(=O)CO3)n1 (stereo not drawn),106.1
3,Cc1cccc2[nH]c(C3CCCN(Cc4ccccc4C(=O)O)C3)nc12 (stereo not drawn),94.13
4,Cn1cc(CN2CCC3(CC2)CC(c2ccncc2)C(=O)N3)cn1.O=C(O)C(F)(F)F.O=C(O)C(F)(F)F (stereo not drawn),4.796
5,Cc1ccc(-c2cn[nH]c2C2CCCN(c3ccnc(C)n3)C2)cc1 (stereo not drawn),-2.431
6,COCCC1(CO)CCCN(Cc2cc(C(F)(F)F)ccc2F)C1 (stereo not drawn),0.6502
7,CC(C)NC(=O)CN(C)C1CCN(c2ccc(Cl)cn2)CC1,-2.588
8,O=C(O)C(F)(F)F.O=C(O)C(F)(F)F.c1cc(CN2CCCC3(COCCN(Cc4c[nH]nn4)C3)C2)cs1 (stereo not drawn),-3.228
9,O=S(=O)(c1ccccc1)N1CCCC(Cn2cncn2)C1 (stereo not drawn),-7.569
10,COCCN(Cc1ccc(F)cc1Cl)C(=O)c1c(C)noc1C,-7.474
11,O=C(c1ccc(Cl)cc1)N1CCC(N2CCCNC2=O)CC1,102
12,CCN(CC)C(=O)CN1CCCC1c1nc(C)c2c(n1)N(C)C(=O)CC2 (stereo not drawn),125.7
13,COCC(=O)N[C@H]1C[C@H]2C(=O)NC[C@@H](CCC(=O)NC3CC3)N2C1,-1.651
14,Cc1nc(N2CCN(S(C)(=O)=O)CC2)cc(-n2cnc(C)c2C)n1,-12.66
15,CC(C)[C@H]1CN(c2ccnc(N)n2)C[C@@H]1NC(=O)C1(C#N)CCOCC1,89.33
16,CS(=O)(=O)N1CC(c2nc[nH]n2)c2cc(C(=O)NC3CC3)ccc21 (stereo not drawn),-11.05
17,CCOc1ccc(CC(CNC(=O)c2ccoc2)C(N)=O)cc1 (stereo not drawn),0.9555
18,CCNc1cc2c(nn1)CCN(C(=O)c1ccoc1)C2,77.15
19,COCCNC(=O)CN1CCCC1c1c(C)nn(C)c1Cl (stereo not drawn),87.98
20,Cc1nc(CN(C)C(=O)Nc2cnn(CC3CCCO3)c2)cs1 (stereo not drawn),-5.003
21,O=C(O)C(F)(F)F.O=C(c1ccsc1)N1C[C@@H]2CCN(c3cccnc3)C[C@@H]2C1,-7.879
22,O=C(Nc1ccc(F)cc1)C1CCc2ccccc2N1 (stereo not drawn),3.241
23,COC(=O)c1ccc(OCC(=O)N(C)Cc2ccsc2)c(OC)c1,0.9882
24,CCOCCC(=O)NC(Cc1ccc(C)cc1)c1ccccn1 (stereo not drawn),30.55
25,CN(Cc1ccccc1)CC(O)Cn1cnc2c(cnn2C)c1=O (stereo not drawn),-10.76

row,SMILES,Percent Effect [%]
1,CCS(=O)(=O)N1CCC2(CC(=O)N(c3cccc(C)c3)C2)C1 (stereo not drawn),-28.77
2,CCCc1cc(NCCC2CCCOC2)n2nccc2n1 (stereo not drawn),-37.65
3,COc1ccc(OC)c(C2CCN(C(=O)[C@H]3CC[C@@H](O)CC3)C2)c1 (stereo partly drawn),4.796
4,Cn1c(NCC(O)c2ccc(F)cc2F)c(C#N)c(=O)n(C)c1=O (stereo not drawn),-7.398
5,CSc1cc2c(cc1NC(=O)NCC1CCOC1)OCCO2 (stereo not drawn),0.9768
6,CCCn1c(SCC(N)=O)nnc1-c1csc2c1CCCC2,99.65
7,CCN1CCN2CCCN(S(=O)(=O)c3ccc(C)cc3C)C2C1=O (stereo not drawn),0.9872
8,Cc1nccn1-c1ccc(NC(=O)C2CCCN2Cc2ccoc2)cc1 (stereo not drawn),9.601
9,CCC(C)n1cnc(S(=O)(=O)N(C)c2cccnc2N(C)C)c1 (stereo not drawn),2.284
10,CCN1C(=O)[C@]2(CC[C@@H]3CN(C(=O)NCC(C)C)C[C@@H]32)N=C1C,1.741
11,CC(CN1CCOCC1)N(Cc1ccccc1)Cc1ccncc1 (stereo not drawn),4.516
12,COc1ccccc1C1CNC(=O)c2nc(-c3ncc[nH]3)[nH]c2C1 (stereo not drawn),-17.95
13,CN1CCO[C@@H]2CN(S(=O)(=O)c3ccccc3)C[C@@H]2C1.O=C(O)C(F)(F)F,98.27
14,Cc1ccc(C2CSCCN2CC(=O)N2CCOCC2)cc1 (stereo not drawn),2.726
15,CO[C@H]1COCCN(C(=O)c2cc(C)oc2C(F)(F)F)C1,-0.5452
16,CNC(=O)c1c(C)cccc1NCc1noc(C2CC2)n1,-16.59
17,CC(=O)NCc1nnc2n1CCN(c1ncnc3c(C)csc13)CC2,-2.169
18,CCCC(C)N(C)Cc1nnc(-c2ccc(Br)s2)o1 (stereo not drawn),-85.49
19,CCc1ccc(C(=O)N2CC[C@](C)(O)C(C)(C)C2)[nH]1,-18.68
20,Cc1cccc(-c2nc(C)nn2CC(=O)NC2CCCC2)c1,6.583
21,CN1CCC(N(C)C(=O)c2cnc3c(cnn3C3CCCC3)c2)CC1,105.6
22,O=C(CC1CC1)N1CCC2(COCc3cnc(-c4cccnc4)nc32)C1 (stereo not drawn),110.1
23,O=C(Nc1ccc2c(c1)OCCO2)c1ccc(=O)[nH]n1,99.56
